Results on 13 compounds are retold here after PubChem BioAssay (NCI).

Some test systems named below: SR leukemia; RPMI-8226 leukemia; OVCAR-8 ovarian; OVCAR-5 ovarian; OVCAR-4 ovarian; SK-OV-3 ovarian; IGROV1 ovarian; OVCAR-3 ovarian; HS 578T breast; NCI/ADR-RES ovarian.
Holding throughout (assay): NCI-60 one-dose screen, 48 h (100 = growth as untreated, 0 = no growth, -100 = all killed)
What all share (conditions): 10 µM unless noted

This is part of a sample that, as a whole, favours compounds with a hit. Of some 83,000 tested, about 20% had one in any assay.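 Assay: single dose, 48 h. Readout: percent growth (0 = no net growth; negative = cell death). Active: <10.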 Unmarked numbers belong to inactive results. The source made the active and inactive calls.

Consider `CN1C(=O)/C(=C/c2ccc(C(=O)Nc3ncc(Cc4ccc(F)cc4)s3)cc2)SC1=S`, for which the growth was 44.5% in the test on SR leukemia; 54.6% with RPMI-8226 leukemia; 57.9% in the test with OVCAR-8 ovarian; 61.2% with OVCAR-5 ovarian; 60.1% with OVCAR-4 ovarian; 40.3% in the test with SK-OV-3 ovarian. Further, the growth in the test with IGROV1 ovarian is 54.3%; in the test with OVCAR-3 ovarian it was 27.7%; in the test with HS 578T breast, 37.9%; in the test with NCI/ADR-RES ovarian it was 28.7%.

As for `O=c1[nH]cnc2c1C(c1ccc(Br)cc1)c1sc3c(F)cccc3c1O2` (stereo not given), the growth was 54.7% in the test on SR leukemia; 60.4% in the test on RPMI-8226 leukemia; 95.3% with OVCAR-8 ovarian; 90.7% in the test with OVCAR-5 ovarian; 94.9% in the test on OVCAR-4 ovarian; 117% in the test with SK-OV-3 ovarian. Further, the growth in the test with IGROV1 ovarian is 84.4%; in the test with OVCAR-3 ovarian it was 107%; in the test on HS 578T breast, 85.2%; in the test with NCI/ADR-RES ovarian, 100%.

For the compound `COc1ccccc1NC(=O)c1ccc(/C=C/C(=O)c2nccn2C)cc1`, the growth in the test with SR leukemia is -18.2% (active); with RPMI-8226 leukemia it was -35% (active); with OVCAR-8 ovarian, 4.61% (active); in the test with OVCAR-5 ovarian, -80.9% (active); with OVCAR-4 ovarian, -34.8% (active); with SK-OV-3 ovarian, 15.8%. Further, the growth with IGROV1 ovarian was -56.5% (active); with OVCAR-3 ovarian, -90.9% (active); in the test with HS 578T breast it was 35.5%; in the test on NCI/ADR-RES ovarian it was 5.75% (active).

As for `CCCCCCCCn1ccc2cc(NC(=O)Cn3cc(CN4CCCCCC4)nn3)ccc21`, the growth is -13.1% (active) in the test on SR leukemia; -9.08% (active) in the test on RPMI-8226 leukemia; 30% in the test with OVCAR-8 ovarian; 35.6% in the test with OVCAR-5 ovarian; 51% in the test with OVCAR-4 ovarian; 97.6% in the test on SK-OV-3 ovarian. Further, the growth in the test on IGROV1 ovarian is 52.2%; in the test on OVCAR-3 ovarian, 10.1%; with HS 578T breast it was 65.7%; in the test on NCI/ADR-RES ovarian, 55.1%.

Take `CCN(CC)CCCNCc1cc(-c2ccccc2)nc2cc(Cl)ccc12`: the growth with SR leukemia is 13.6%; in the test with RPMI-8226 leukemia, 3.47% (active); in the test on OVCAR-8 ovarian it was 28.8%; with OVCAR-5 ovarian, 87.5%; with OVCAR-4 ovarian, 67.8%; with SK-OV-3 ovarian it was 75.6%. Moreover, the growth is 28.9% in the test with IGROV1 ovarian, 61.7% in the test with OVCAR-3 ovarian, 24.2% in the test on HS 578T breast and 23.2% in the test on NCI/ADR-RES ovarian.

Turning to `Cc1ccc(N=Nc2c(N)nn(-c3ccccc3)c2N)cc1`, the growth is -16.6% (active) in the test with SR leukemia; -1.12% (active) in the test on RPMI-8226 leukemia; 41.6% in the test with OVCAR-8 ovarian; 55.3% in the test on OVCAR-5 ovarian; 75% in the test with OVCAR-4 ovarian; 37.2% with SK-OV-3 ovarian. Moreover, the growth in the test on IGROV1 ovarian was 48.3%; in the test with OVCAR-3 ovarian it was 0.588% (active); in the test on HS 578T breast, 36.1%; in the test on NCI/ADR-RES ovarian it was -5.12% (active).

Take `O=C(N=Nc1c(O)[nH]c2ccccc12)Nc1ccc(Cl)cc1`: the growth in the test on SR leukemia is 79.1%; in the test on RPMI-8226 leukemia, 56.1%; in the test with OVCAR-8 ovarian it was 102%; in the test on OVCAR-5 ovarian it was 86%; in the test with OVCAR-4 ovarian it was 98.2%; with SK-OV-3 ovarian it was 96.5%. Moreover, the growth in the test on IGROV1 ovarian was 80.2%; in the test on OVCAR-3 ovarian, 97.5%; in the test with HS 578T breast, 95.1%; in the test on NCI/ADR-RES ovarian it was 110%.

Regarding `CCN1C(=O)N(CC)C2C1NN=C1SCC(=O)N12` (stereo not given), the growth with SR leukemia is 95.7%; in the test on RPMI-8226 leukemia it was 80.6%; in the test with OVCAR-8 ovarian, 66.3%; with OVCAR-5 ovarian, 95.8%; with OVCAR-4 ovarian, 32.6%; in the test on SK-OV-3 ovarian, 105%. For the same compound, the growth was 27.2% with IGROV1 ovarian, 24.5% in the test on OVCAR-3 ovarian, 98.4% in the test with HS 578T breast and 84.6% in the test with NCI/ADR-RES ovarian.

For `CCCCCCCCn1ccc2cc(NC(=O)Cn3cc(CN4CCOCC4)nn3)ccc21`, the growth in the test with SR leukemia was 87.6%; in the test with RPMI-8226 leukemia, 94.8%; with OVCAR-8 ovarian, 102%; in the test with OVCAR-5 ovarian, 91.1%; with OVCAR-4 ovarian, 99.5%; with SK-OV-3 ovarian it was 111%. The growth is 96.4% with IGROV1 ovarian, 98.2% with OVCAR-3 ovarian, 90% in the test on HS 578T breast and 115% in the test on NCI/ADR-RES ovarian.

On to `C#Cc1cccc(Nc2nc3ccc([N+](=O)[O-])cc3nc2Nc2cccc(C#C)c2)c1`, for which the growth was -22.1% (active) in the test on SR leukemia; -21.7% (active) in the test with RPMI-8226 leukemia; -23.3% (active) in the test on OVCAR-8 ovarian; -17.6% (active) in the test with OVCAR-5 ovarian; -43.7% (active) with OVCAR-4 ovarian; -84.9% (active) in the test with SK-OV-3 ovarian. The growth with IGROV1 ovarian was -29% (active); in the test with OVCAR-3 ovarian it was -67.4% (active); with HS 578T breast it was -19.1% (active); in the test with NCI/ADR-RES ovarian, -9.97% (active).

For the compound `Cc1c(N2CN3C[C@H](C)N4CN(c5c(C)n(C)n(-c6ccccc6)c5=O)CN5C[C@@H](C)N(C2)C3C54)c(=O)n(-c2ccccc2)n1C` (stereo not given in full), the growth was 38.1% with SR leukemia; 96% in the test with RPMI-8226 leukemia; 104% in the test on OVCAR-8 ovarian; 106% with OVCAR-5 ovarian; 103% in the test with OVCAR-4 ovarian; 99.2% in the test on SK-OV-3 ovarian. Moreover, the growth with IGROV1 ovarian was 102%; in the test with OVCAR-3 ovarian, 100%; in the test on HS 578T breast, 95.9%; in the test on NCI/ADR-RES ovarian, 97.2%.

Take `CC(C)(CO)N(CCO)CCO`: the growth in the test with SR leukemia is 99.5%; in the test on RPMI-8226 leukemia it was 95%; in the test on OVCAR-8 ovarian, 110%; in the test with OVCAR-5 ovarian, 93.1%; in the test on OVCAR-4 ovarian, 110%; with SK-OV-3 ovarian, 109%. Further, the growth with IGROV1 ovarian was 113%; in the test with OVCAR-3 ovarian it was 112%; in the test on HS 578T breast, 113%; with NCI/ADR-RES ovarian, 102%.

With `N=C(N)SCc1cccc2c(CSC(=N)N)cccc12`, the growth in the test with SR leukemia is 92.9%; in the test on RPMI-8226 leukemia, 107%; with OVCAR-8 ovarian, 102%; in the test on OVCAR-5 ovarian, 92.4%; with OVCAR-4 ovarian it was 116%; with SK-OV-3 ovarian, 113%. The growth was 99.2% with IGROV1 ovarian, 102% in the test with OVCAR-3 ovarian, 100% with HS 578T breast and 105% with NCI/ADR-RES ovarian.
